# Records with an inconclusive call do not appear. Unmarked numbers belong to inactive results. Calls follow the shape of the dose curve; as a rule, active = well fitted inhibition curve with a large enough effect; inconclusive = small, poorly fitted or top-dose-only effect; inactive = no such curve, though single readings can be large or run the other way.
# Experiment: HTS Assay for Allosteric Antagonists of the Human D2 Dopamine Receptor: Hit Validation in HTRF (AID 624455);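 also: stable D1 dopamine receptor cell line scored for blocking the D1 response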
# Details: Cells stably expressing D1 dopamine receptor, inhibition mode; series mostly up to 46.1 µM; activity, negative = inhibition: at the top concentration
# How it was run: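 Hits were examined in an HTRF assay using cells stably expressing the D1 dopamine receptor, scoring inhibition of the D1-mediated response. The preceding primary screen tracked calcium flux after an EC80 dopamine addition in force-coupled, inducible Hek293 Trex D2 cells.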
# % is scaled to controls: 0 for no effect and ±100 for the full control effect.
row,SMILES,"activity, negative = inhibition"
1,CC(=O)O[C@H]1C[C@@H]2CC[C@@H]3[C@H](CC[C@@]4(C)[C@H]3C[C@H]([N+]3(C)CCCCC3)[C@@H]4OC(C)=O)[C@@]2(C)C[C@@H]1[N+]1(C)CCCCC1,2.15%
2,CC1(C)CCC(NC(=O)[C@@H](N)CCC(=O)O)CC1,-2.78%
3,COc1cc(NS(C)(=O)=O)ccc1Nc1c2ccccc2nc2ccccc12,4.78%
4,CNCCC=C1c2ccccc2CCc2ccccc21,15.8%
5,CCC(NC(C)C)C(O)c1ccc(O)c(O)c1 (configuration not stated),3.46%
6,COc1cc2c(cc1O)CC[C@@H]1[C@@H]2CC[C@]2(C)[C@@H](O)CC[C@@H]12,2.84%
7,CN1C2CCC1CC(OC(=O)c1c[nH]c3ccccc13)C2 (configuration not stated),4.2%
8,C[C@]12CC[C@@H]3c4ccc(O)cc4CC[C@H]3[C@@H]1CC[C@@H]2O,-1.47%
9,C[N+]1(CCCCC[N+]2(C)CCCC2)CCCC1,2.04%
10,CC[C@H](C)C(=O)O[C@H]1CCC=C2C=C[C@H](C)[C@H](CC[C@@H]3C[C@@H](O)CC(=O)O3)[C@H]21,-0.401%
11,Nc1cc(Cl)c(NC2=NCCN2)c(Cl)c1,-7.14%
12,O=C1CCC(c2ccc(-n3ccnc3)cc2)=NN1,1.49%
13,COC(=O)[C@H]1[C@H]2C[C@H]3c4[nH]c5ccccc5c4CCN3C[C@H]2CC[C@@H]1O,3.46%
14,CCCn1c(=O)[nH]c(=O)c2[nH]cnc21,2.74%
15,CC(C)COC(=O)OCN1C(=O)CN(CCN2CC(=O)N(COC(=O)OCC(C)C)C(=O)C2)CC1=O,0.224%
16,Oc1ccc(O)cc1,1.71%
17,CC(CCc1ccccc1)NCC(O)c1ccc(O)c(C(N)=O)c1 (configuration not stated),-0.884%
18,N[C@@H](Cc1cnc[nH]1)C(=O)O,-1.24%
19,CCCC1O[C@@H]2C[C@H]3[C@@H]4CCC5=CC(=O)C=C[C@]5(C)[C@H]4[C@@H](O)C[C@]3(C)[C@]2(C(=O)CO)O1 (some centres not stated),-0.13%
20,C[C@@H]1C(=O)NC2=Nc3cccc(Cl)c3CN21,1.78%
21,N[C@H](CO)C(=O)O,-1.67%
22,O=C(O)c1cc2cc(Cc3cccnc3)ccc2o1,-3.51%
